In PubChem BioAssay AID1159580 (chemical genetic matrix, 2015):
Among all 5,500 compounds or so, about 2,000 (36%) were called active. Inconclusive results (about 18%) are left out. Cut-off read from the data, not from the text of the source: active = normalized growth mostly below about 0.91 (no sharp cut-off); inconclusive = no clear call, values can overlap the other calls; inactive = mostly above about 0.92. This is one part of the list.

Assay: chemical genetic growth profiling, strain panel (AID 1159580);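 note: tested at 20 µM; growth read once vehicle control cultures reached saturation at 30 °C; 1 = growth at the plate median or of vehicle wells; lower values mean less growth of the strain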
Conditions: S. cerevisiae deletion strains, growth OD
[1] = locus YAL013W, strain DEP1, active compounds read low
[2] = locus YAL040C, strain CLN3, active compounds read low
[3] = locus YCL061C, strain MRC1 (second series), active compounds read low
[4] = locus YDR363W, strain ESC2, active compounds read low
[5] = locus YER002W, strain NOP16, active compounds read low
[6] = locus YGR078C, strain PAC10, active compounds read low
[7] = locus YJR075W, strain HOC1, active compounds read low
[8] = locus YMR263W, strain SAP30, active compounds read low
[9] = locus YNL175C, strain NOP13, active compounds read low
[10] = locus YNL197C, strain WHI3, active compounds read low
[11] = locus YNL224C, strain SQS1, active compounds read low
[12] = locus YOR083W, strain WHI5 (second series), active compounds read low
[13] = locus YPL241C, strain CIN2, active compounds read low

Measured: normalized growth

NNC(=O)c1ccc(O)cc1
inactive: [1] 0.949 | [2] 0.963 | [3] 0.991 | locus YDR150W, strain NUM1, active compounds read low 1.01 | [4] 0.99 | [5] 0.985 | [6] 0.992 | [7] 0.988 | [8] 0.986 | locus YNL153C, strain GIM3, active compounds read low 0.989 | [9] 0.994 | [10] 0.991 | [11] 0.974 | locus YNL322C, strain KRE1, active compounds read low 0.97 | [12] 1.05 | locus YPL055C, strain LGE1, active compounds read low 0.977 | [13] 0.988

CNCC(O)c1ccc(O)cc1 (configuration not stated)
inactive: [1] 1.03 | [2] 1.02 | [3] 1 | [4] 1.01 | [5] 1.02 | [6] 1.02 | [7] 1.01 | [8] 1 | locus YMR307W, strain GAS1, active compounds read low 1.04 | locus YNL128W, strain TEP1, active compounds read low 1.03 | [9] 1.02 | [10] 1.01 | [11] 0.999 | [12] 1.02 | [13] 1
